Measured values from PubChem BioAssay (Tox21).
Inconclusive results are not listed. Calls of active or inactive are those of the source. Unless noted, calls come from the whole dose curve; as a rule, active = well fitted curve in the direction sought with a large enough effect in the repeat runs; inconclusive = weak or mixed curves; inactive = no such curve, though single readings can be large; an effect the other way counts as inactive or inconclusive.

Legend:
[1] = target: Androgen receptor (Homo sapiens) (UniProt P10275); assay: qHTS assay to identify small molecule antagonists of the androgen receptor (AR) signaling pathway using the MDA cell line in the presence of 0.5 nM R1881 (AID 1259243); note: nearly all actives have a fitted effect of over 50% in size; note: potency is the fitted concentration of half-maximal effect
Chain of Androgen receptor (Homo sapiens) (P10275 whole entry, looked up): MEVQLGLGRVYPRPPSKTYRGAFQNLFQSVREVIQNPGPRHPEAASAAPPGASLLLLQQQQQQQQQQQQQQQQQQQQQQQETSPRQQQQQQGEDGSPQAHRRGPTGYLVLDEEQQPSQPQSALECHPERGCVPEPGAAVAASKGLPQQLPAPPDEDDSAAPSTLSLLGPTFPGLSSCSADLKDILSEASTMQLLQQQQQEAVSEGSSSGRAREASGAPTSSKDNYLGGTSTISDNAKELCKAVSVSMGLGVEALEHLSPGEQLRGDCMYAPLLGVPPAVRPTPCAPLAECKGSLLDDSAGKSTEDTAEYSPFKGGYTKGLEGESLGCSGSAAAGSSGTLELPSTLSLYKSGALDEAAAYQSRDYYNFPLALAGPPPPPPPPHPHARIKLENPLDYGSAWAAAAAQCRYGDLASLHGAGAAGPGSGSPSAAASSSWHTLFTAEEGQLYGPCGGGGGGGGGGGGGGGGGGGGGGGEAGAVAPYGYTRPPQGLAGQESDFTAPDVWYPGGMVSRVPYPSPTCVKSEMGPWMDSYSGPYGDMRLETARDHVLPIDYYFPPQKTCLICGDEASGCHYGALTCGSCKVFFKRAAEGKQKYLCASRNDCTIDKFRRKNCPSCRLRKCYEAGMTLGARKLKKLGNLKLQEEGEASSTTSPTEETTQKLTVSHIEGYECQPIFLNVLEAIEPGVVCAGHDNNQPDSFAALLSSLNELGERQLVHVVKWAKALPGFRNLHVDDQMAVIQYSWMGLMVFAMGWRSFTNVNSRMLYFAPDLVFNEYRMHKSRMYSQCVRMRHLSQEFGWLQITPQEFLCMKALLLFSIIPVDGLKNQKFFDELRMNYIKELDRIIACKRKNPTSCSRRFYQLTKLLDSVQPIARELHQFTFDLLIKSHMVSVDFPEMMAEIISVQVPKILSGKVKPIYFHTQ
Summary of the method: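 We exposed MDA-kb2 cells to compounds under 0.5 nM R1881 stimulation for 16 hr at 37C and quantified MMTV-driven luciferase by luminescence.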

[2] = target: Estrogen receptor (Homo sapiens) (UniProt P03372); assay: qHTS assay to identify small molecule antagonists of the estrogen receptor alpha (ER-alpha) signaling pathway using the BG1 cell line in the presence of 0.1 nM 17-beta-estradiol (AID 1259244); note: nearly all actives have a fitted effect of over 50% in size; note: potency is the fitted concentration of half-maximal effect
Chain of Estrogen receptor (Homo sapiens) (P03372 whole entry, looked up): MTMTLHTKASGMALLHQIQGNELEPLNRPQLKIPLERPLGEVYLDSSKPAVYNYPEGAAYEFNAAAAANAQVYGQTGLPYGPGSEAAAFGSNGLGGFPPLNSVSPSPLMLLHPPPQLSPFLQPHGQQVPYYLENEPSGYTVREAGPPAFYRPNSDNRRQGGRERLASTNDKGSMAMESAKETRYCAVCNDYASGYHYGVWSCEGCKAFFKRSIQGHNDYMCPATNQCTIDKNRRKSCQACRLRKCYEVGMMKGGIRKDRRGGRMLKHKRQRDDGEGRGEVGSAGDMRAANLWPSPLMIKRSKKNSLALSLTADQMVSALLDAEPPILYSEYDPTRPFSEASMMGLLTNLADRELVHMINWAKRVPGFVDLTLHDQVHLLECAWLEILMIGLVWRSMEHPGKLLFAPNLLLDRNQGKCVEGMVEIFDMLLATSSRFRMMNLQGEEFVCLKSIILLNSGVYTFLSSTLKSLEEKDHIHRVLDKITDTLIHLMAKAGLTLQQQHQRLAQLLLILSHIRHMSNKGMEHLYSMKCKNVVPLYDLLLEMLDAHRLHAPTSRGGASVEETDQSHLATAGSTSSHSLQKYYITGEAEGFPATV
Summary of the method: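 VM7Luc4E2; 4xERE-luciferase; 0.1 nM E2 final; 22 h co-incubation, 37C; ONE-Glo luminescence after 30 min at room temperature.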

[3] = qHTS assay to identify small molecule HDAC inhibitors (AID 1259364);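 note: wild-type HCT-116 cells with endogenous class I/II HDAC activity; top concentration of the series differs between compounds; nearly all actives have a fitted effect of over 45% in size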
Summary of the method: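 Relative class I and II HDAC activity is taken from the luminogenic signal in HCT-116 cells, with compound exposure 2 hr and reagent development 30 min at room temperature.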

[4] = qHTS assay to identify small molecule HDAC inhibitors - cell viability counter screen (AID 1259365); note: series mostly up to about 92 µM; nearly all actives have a fitted effect of over 50% in size
Summary of the method: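 After overnight seeding at 1,500 cells per well, wild-type HCT-116 cultures took up compounds in DMSO for 2hr at 37 C. Viable cell content came from luminescence with CellTiter-Glo.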

[5] = qHTS assay to identify small molecule agonists of the sonic hedgehog signaling (Shh) pathway - cell viability counter screen (AID 1259366); note: nearly all actives have a fitted effect of over 50% in size
Summary of the method: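 Same-well cytotoxicity read. Gli1-Luc reporter 3T3 cells; compounds 24hr, 37C/5% CO2; CellTiter-Fluor fluorescence.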

[6] = qHTS assay to identify small molecule antagonists of the sonic hedgehog signaling (Shh) pathway - cell viability counter screen (AID 1259367); note: nearly all actives have a fitted effect of over 55% in size
Summary of the method: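 Using CellTiter-Fluor, viability of Gli1-Luc reporter 3T3 cells is read by fluorescence in the wells used for the Shh luciferase assay. Treatment lasts 23 hr with conditioned medium, then reagent 1 hr at 37C.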

[7] = qHTS assay to identify small molecule agonists of the sonic hedgehog signaling (Shh) pathway (AID 1259368; calls by dose curve;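 note: NIH/3T3-derived 3T3Gli1-Luc cells carrying a stable Gli1-driven firefly luciferase reporter; series mostly up to about 92 µM; nearly all actives have a fitted effect of over 15% in size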)
Summary of the method: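 Mouse fibroblast (NIH/3T3) reporter cells with stably integrated Gli1-Luc were treated 24 hr with compound; firefly luciferase luminescence served as the read-out.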

[8] = qHTS assay to identify small molecule antagonists of the sonic hedgehog signaling (Shh) pathway (AID 1259369; calls by dose curve; note: nearly all actives have a fitted effect of over 45% in size; note: potency is the fitted concentration of half-maximal effect)
Summary of the method: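 Conditioned medium drives Shh signalling in 3T3Gli1-Luc cells; compounds in DMSO co-applied, 24hr at 37 C, then luciferase luminescence.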

[9] = target: Estrogen receptor beta (Homo sapiens) (UniProt Q92731); assay: qHTS assay to identify small molecule agonists of the estrogen receptor beta (ER-beta) signaling pathway (AID 1259377; active = well fitted activation curve with a large enough effect in the signal ratio in the repeat runs, not every such curve was filed as active; the % refers to the signal ratio)
Chain of Estrogen receptor beta (Homo sapiens) (Q92731 whole entry, looked up): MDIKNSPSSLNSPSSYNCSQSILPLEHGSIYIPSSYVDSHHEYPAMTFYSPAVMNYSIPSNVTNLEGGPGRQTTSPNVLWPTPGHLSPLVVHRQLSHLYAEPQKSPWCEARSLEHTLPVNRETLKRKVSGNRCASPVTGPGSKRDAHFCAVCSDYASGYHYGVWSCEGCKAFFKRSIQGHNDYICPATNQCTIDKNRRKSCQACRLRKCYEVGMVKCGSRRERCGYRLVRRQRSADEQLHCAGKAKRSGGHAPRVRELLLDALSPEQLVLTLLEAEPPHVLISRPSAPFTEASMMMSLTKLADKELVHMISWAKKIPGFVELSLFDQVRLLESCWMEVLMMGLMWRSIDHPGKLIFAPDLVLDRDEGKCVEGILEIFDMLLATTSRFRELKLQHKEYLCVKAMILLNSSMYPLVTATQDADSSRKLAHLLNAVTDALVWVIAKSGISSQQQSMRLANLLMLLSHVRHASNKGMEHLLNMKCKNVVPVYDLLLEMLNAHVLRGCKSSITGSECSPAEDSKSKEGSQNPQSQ
Summary of the method: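 Read-out: beta-lactamase FRET fluorescence. Cell line: ER-beta-UAS-bla HEK293T in 2% charcoal-stripped FBS. Exposure: 16 hr at 37C. Substrate step: 2 h at room temperature.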

[10] = target: Estrogen receptor beta (Homo sapiens) (UniProt Q92731); assay: qHTS assay to identify small molecule antagonists of the estrogen receptor beta (ER-beta) signaling pathway (AID 1259378; active = well fitted inhibition curve with a large enough effect in the signal ratio in the repeat runs, not every such curve was filed as active; the % refers to the signal ratio; note: potency is the fitted concentration of half-maximal effect)
Summary of the method: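 Antagonist mode: compounds added to beta-lactamase reporter HEK293T ER-beta-UAS cells stimulated with E2 (1nM final), 16 hr at 37C. LiveBLAzer B/G FRET substrate, 2 hours room temperature, fluorescence read-out.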

[11] = qHTS assay to identify small molecule agonists of the androgen receptor (AR) signaling pathway in the presence of an antagonist - cell viability counter screen (AID 1259379); note: nearly all actives have a fitted effect of over 25% in size; note: potency is the fitted concentration of half-maximal effect;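 for activity change, negative = cytotoxicity: MDA-kb2 human breast cancer cells carrying an MMTV luciferase reporter; series mostly up to about 92 µM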
Summary of the method: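 A CellTiter-Fluor read-out measured viability of MDA-kb2 reporter cells (MMTV promoter with AR and GR response elements). Treatment: nilutamide 3.0uM final with compounds at 15 concentrations, 16 hr, 37C, 0% CO2.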

[12] = qHTS assay to identify small molecule agonists of the estrogen receptor beta (ER-beta) signaling pathway - cell viability counter screen (AID 1259380); note: nearly all actives have a fitted effect of over 30% in size; note: potency is the fitted concentration of half-maximal effect
Summary of the method: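 Cells used were ER-beta-UAS-bla HEK293T in medium with 2% charcoal-stripped FBS. They were treated for 16 hr at 37C. Viability came from CellTiter-Glo luminescence.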

[13] = qHTS assay to identify small molecule antagonists of the estrogen receptor beta (ER-beta) signaling pathway - cell viability counter screen (AID 1259382); note: series mostly up to about 92 µM; nearly all actives have a fitted effect of over 55% in size
Summary of the method: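 Agonist-stimulated (1nM E2) ER-beta-UAS-bla HEK293T cells are incubated with library compounds for 16 hr at 37C. Cell viability is then assessed in the reporter-assay wells by adding CellTiter-Glo and reading luminescence after 30 min.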

[14] = target: Estrogen receptor (Homo sapiens) (UniProt P03372); assay: qHTS assay to identify small molecule agonists of the estrogen receptor alpha (ER-alpha) signaling pathway in the presence of an antagonist (AID 1259383; calls by dose curve; note: top concentration of the series differs between compounds; nearly all actives have a fitted effect of over 15% in size)
Summary of the method: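 Using VM7Luc4E2 cells seeded 24hr before treatment, antagonist ICI-182,780 (10.0nM final) was added, followed by compounds at 15 concentrations. Plates incubated 22hr; ONE-Glo luminescence quantified reporter activity.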

[15] = qHTS assay to identify small molecule agonists or antagonists of the thyroid stimulating hormone receptor (TSHR) signaling pathway - wild type cell line counter screen (AID 1259384; calls by dose curve)
Summary of the method: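 Counter screen in untransfected Hek293: compounds (15-point titration, triplicate) plus phosphodiesterase inhibitor Ro20-1724 added after 18 h plating; 30 min RT. Intracellular cAMP via competitive d2/cryptate immunoassay, 1 h incubation.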

[16] = target: Thyrotropin receptor (Homo sapiens) (UniProt P16473); assay: qHTS assay to identify small molecule antagonists of the thyroid stimulating hormone receptor (TSHR) signaling pathway (AID 1259385; calls by dose curve; note: nearly all actives have a fitted effect of over 20% in size)
Chain of Thyrotropin receptor (Homo sapiens) (P16473 whole entry, looked up): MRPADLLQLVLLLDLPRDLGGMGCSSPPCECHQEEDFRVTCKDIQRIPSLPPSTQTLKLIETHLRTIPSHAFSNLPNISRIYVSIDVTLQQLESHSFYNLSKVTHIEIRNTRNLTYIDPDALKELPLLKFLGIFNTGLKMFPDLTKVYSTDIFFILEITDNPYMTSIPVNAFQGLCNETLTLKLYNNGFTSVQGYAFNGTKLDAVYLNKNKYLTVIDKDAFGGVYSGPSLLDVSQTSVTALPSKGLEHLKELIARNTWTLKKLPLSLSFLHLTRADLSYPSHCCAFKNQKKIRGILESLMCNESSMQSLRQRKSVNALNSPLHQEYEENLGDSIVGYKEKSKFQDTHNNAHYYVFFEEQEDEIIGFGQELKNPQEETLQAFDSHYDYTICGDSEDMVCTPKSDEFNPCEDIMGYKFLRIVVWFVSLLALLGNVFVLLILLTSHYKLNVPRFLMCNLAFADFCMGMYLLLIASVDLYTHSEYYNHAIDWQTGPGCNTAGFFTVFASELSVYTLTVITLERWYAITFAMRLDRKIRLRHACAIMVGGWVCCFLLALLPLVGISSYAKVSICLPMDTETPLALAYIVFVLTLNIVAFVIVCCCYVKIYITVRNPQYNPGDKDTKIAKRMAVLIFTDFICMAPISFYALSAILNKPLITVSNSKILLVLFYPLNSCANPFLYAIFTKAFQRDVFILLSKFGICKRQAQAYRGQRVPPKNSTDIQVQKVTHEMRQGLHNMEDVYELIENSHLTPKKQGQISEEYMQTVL
Summary of the method: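 Antagonist mode: compound-treated TSHR-expressing HEK293 cells were stimulated with 1.5 ng/mL TSH (final) in presence of Ro20-1724 for 30 min at RT. HTRF cAMP detection after 1 h; each compound tested at 15 concentrations, triplicate.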

[17] = qHTS assay to identify small molecule agonists of the estrogen receptor alpha (ER-alpha) signaling pathway in the presence of an antagonist - cell viability counter screen (AID 1259386);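 note: series mostly up to about 92 µM; cells exposed to compounds for 22 h at 37 °C before the viability read; nearly all actives have a fitted effect of over 30% in size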
Summary of the method: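 ICI-182,780 at 10.0nM final accompanies the compound titration (15 concentrations, 22hr, 37C) on VM7Luc4E2 cells. The CellTiter-Fluor fluorescence readout runs in the same wells as the luciferase assay.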

[18] = target: Progesterone receptor (Homo sapiens) (UniProt P06401); assay: qHTS assay to identify small molecule agonists of the progesterone receptor (PR) signaling pathway (AID 1346784; calls by dose curve; note: nearly all actives have a fitted effect of over 30% in size)
Chain of Progesterone receptor (Homo sapiens) (P06401 whole entry, looked up): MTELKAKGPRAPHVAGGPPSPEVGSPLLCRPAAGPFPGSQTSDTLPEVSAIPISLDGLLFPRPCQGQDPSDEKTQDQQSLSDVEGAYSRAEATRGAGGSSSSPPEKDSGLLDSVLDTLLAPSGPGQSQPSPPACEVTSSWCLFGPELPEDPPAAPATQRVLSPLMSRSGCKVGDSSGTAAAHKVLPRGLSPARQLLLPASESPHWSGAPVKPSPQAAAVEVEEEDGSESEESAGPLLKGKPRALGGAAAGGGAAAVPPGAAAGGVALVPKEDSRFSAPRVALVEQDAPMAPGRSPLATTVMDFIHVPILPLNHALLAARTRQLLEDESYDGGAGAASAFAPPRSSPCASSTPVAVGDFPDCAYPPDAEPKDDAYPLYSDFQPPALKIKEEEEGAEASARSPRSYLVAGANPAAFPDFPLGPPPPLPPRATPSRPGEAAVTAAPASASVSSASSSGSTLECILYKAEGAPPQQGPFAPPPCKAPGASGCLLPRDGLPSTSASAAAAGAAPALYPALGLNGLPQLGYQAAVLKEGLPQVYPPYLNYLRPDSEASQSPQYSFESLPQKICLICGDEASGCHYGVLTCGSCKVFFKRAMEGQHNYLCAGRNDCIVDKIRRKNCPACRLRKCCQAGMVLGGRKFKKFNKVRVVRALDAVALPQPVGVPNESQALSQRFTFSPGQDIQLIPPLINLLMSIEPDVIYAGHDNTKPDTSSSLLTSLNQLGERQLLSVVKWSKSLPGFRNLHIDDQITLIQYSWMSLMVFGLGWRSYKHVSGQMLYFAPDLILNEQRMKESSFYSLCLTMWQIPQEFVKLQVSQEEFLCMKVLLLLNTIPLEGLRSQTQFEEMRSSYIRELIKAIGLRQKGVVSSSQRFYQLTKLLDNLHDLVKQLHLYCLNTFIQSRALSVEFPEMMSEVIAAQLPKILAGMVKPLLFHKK
Summary of the method: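 Compounds were tested for PR agonism in HEK 293T cells bearing a beta-lactamase gene under UAS control. Treatment lasted 16 hr at 37C; signal came from fluorescence of a FRET substrate.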

[19] = target: Androgen receptor (Homo sapiens) (UniProt P10275); assay: qHTS assay to identify small molecule agonists of the androgen receptor (AR) signaling pathway in the presence of an antagonist (AID 1259381; calls by dose curve; note: nearly all actives have a fitted effect of over 15% in size)
Summary of the method: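 Using human MDA-kb2 cells with an MMTV promoter–luciferase construct (AR and GR response elements), agonist activity is scored under 3.0uM nilutamide (final) co-treatment; 16hr incubation, 37C, luminescence readout via ONE-Glo.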

[20] = qHTS assay to identify small molecule phospholipidosis (PLD) inducers (AID 1259344; active = well fitted curve in the direction sought with a large enough effect; an effect the other way counts as inactive or inconclusive)
Summary of the method: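 Fluorescent phospholipid staining (LipidTOX Red) measured by automated microscopy in fixed HepG2 cells after 24 h treatment; nuclei counterstained with Hoechst 33342; amiodarone as reference inducer.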
% is set by controls: 0 for no effect and ±100 for the full control effect.

CC1=CP(=O)(c2ccccc2)CC1 (stereo not given)
inactive: Potency [1] | Potency [2] | Potency [3] | Potency [4] | Potency [5] | Potency [6] | Potency [7] | Potency [8] | Potency [9] | Potency [10] | Potency [11] | Potency [12] | Potency [13] | Potency [14] | outcome [15] | Potency [16] | Potency [17] | outcome [18]

OCCCS
inactive: Potency [1] | Potency [2] | Potency [3] | Potency [4] | Potency [5] | Potency [6] | Potency [7] | Potency [8] | Potency [10] | Potency [11] | Potency [12] | Potency [13] | Potency [14] | outcome [15] | Potency [16] | Potency [17] | outcome [18]

C=C/C=C/C=C/CCCCC
inactive: activity, negative = inhibition [1] 3% [at 19 µM] | activity change, negative = inhibition [2] -0.135% [at 19 µM] | activity change, negative = inhibition [3] -2.93% [at 19 µM] | activity change, negative = cytotoxicity [4] -0.499% [at 19 µM] | viability change, negative = cytotoxic [5] -4.32% [at 19 µM] | viability change, negative = cytotoxic [6] -2.58% [at 19 µM] | activity change [7] -0.134% [at 18.9 µM, hits give high values] | activity change, negative = inhibition [8] -23.5% [at 19 µM] | activation [9] -0.263% [at 19 µM] | activity, negative = inhibition [10] -14.6% [at 19 µM] | activity change, negative = cytotoxicity [11] 1.29% [at 19 µM] | activity change, negative = cytotoxicity [12] -7.99% [at 19 µM] | activity change, negative = cytotoxicity [13] 0.024% [at 19 µM] | activation [14] -1.21% [at 19 µM] | cAMP activity change [15] 0.413% [at 18.9 µM] | activity change, negative = inhibition [16] 1.23% [at 19 µM] | activity change, negative = cytotoxicity [17] -2.67% [at 19 µM]

CCC(C)(C)c1cc(O)c(C(C)(C)CC)cc1O
active: Potency [1] 17.2 µM | Potency [2] 68.6 µM | Potency [8] 6.86 µM | Potency [10] 48.6 µM | Potency [11] 61.1 µM | Potency [12] 61.1 µM
inactive: Potency [3] | Potency [4] | Potency [5] | Potency [6] | Potency [7] | Potency [9] | Potency [19] | Potency [13] | Potency [14] | outcome [15] | Potency [17] | outcome [18]

CCOCOCC
inactive: Potency [1] | Potency [2] | Potency [3] | Potency [4] | Potency [5] | Potency [6] | Potency [7] | Potency [8] | Potency [9] | Potency [10] | Potency [11] | Potency [12] | Potency [19] | Potency [13] | Potency [14] | Potency [16] | Potency [17] | outcome [18]

CCCC(=O)OCC(COC(=O)CCC)OC(=O)CCC
inactive: Potency [1] | Potency [2] | Potency [3] | Potency [4] | Potency [5] | Potency [6] | Potency [7] | Potency [8] | Potency [9] | Potency [10] | Potency [11] | Potency [12] | Potency [13] | Potency [14] | outcome [15] | Potency [16] | Potency [17]

O=C(O)Cc1ccc(OCCNC[C@H](O)c2ccccc2)cc1
inactive: Potency [1] | Potency [2] | Potency [20] | Potency [3] | Potency [4] | Potency [5] | Potency [7] | Potency [12] | Potency [19] | Potency [13] | Potency [14] | outcome [15] | Potency [16] | Potency [17] | outcome [18]
